# Reference: PMC4081100, “A DNA-binding-site landscape and regulatory network analysis for NAC transcription factors in Arabidopsis thaliana”
# How the values were obtained:
# Assay in all cases: universal protein binding microarray (PBM); transcription factors of Arabidopsis thaliana; high values mean tight binding
# Settings in all cases: protein: recombinant; tags: GST; chain copies: 2; dsDNA, one strand shown
# GST-ANAC092(1-176) = molecular target: T1, GST-ANAC092(1-176) (Arabidopsis thaliana, UniProt Q9FKA0 1-176)
# T1 sequence: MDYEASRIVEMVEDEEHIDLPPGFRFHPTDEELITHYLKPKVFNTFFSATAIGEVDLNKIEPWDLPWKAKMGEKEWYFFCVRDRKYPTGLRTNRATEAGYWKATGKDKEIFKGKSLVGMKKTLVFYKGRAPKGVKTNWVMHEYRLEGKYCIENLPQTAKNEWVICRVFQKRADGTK
# Summary of the method: (§1)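 GST-tagged proteins (NAC-domain, full-length or DNA-binding-domain) were induced in cells, with zinc acetate supplied for zinc-finger proteins, then purified on glutathione–Sepharose 4B. Each was tested in duplicate at 200 to 500 nM final on custom all-10-mer Agilent 4 × 180K arrays rendered double-stranded by primer extension. The binding value is the normalised enrichment score (E-score) across gapped and ungapped 8-mers.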
# GST-ANAC019 NAC domain = molecular target: T2, GST-ANAC019 NAC domain (Arabidopsis thaliana, UniProt Q9C932 14-162)
# T2 sequence: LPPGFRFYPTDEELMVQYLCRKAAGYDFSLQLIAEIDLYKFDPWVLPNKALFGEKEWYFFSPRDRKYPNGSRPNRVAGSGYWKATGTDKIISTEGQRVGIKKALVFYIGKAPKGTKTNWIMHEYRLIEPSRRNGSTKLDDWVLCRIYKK
# Summary of the method: as §1
# GST-ANAC055(1-171) = molecular target: T3, GST-ANAC055(1-171) (Arabidopsis thaliana, UniProt Q9LDY8 1-171)
# T3 sequence: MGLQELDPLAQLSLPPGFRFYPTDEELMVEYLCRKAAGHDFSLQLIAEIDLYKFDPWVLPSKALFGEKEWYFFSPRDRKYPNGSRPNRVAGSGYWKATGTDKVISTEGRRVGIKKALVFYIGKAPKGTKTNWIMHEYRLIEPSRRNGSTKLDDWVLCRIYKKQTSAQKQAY
# Summary of the method: as §1
# GST-ATAF1 NAC domain = molecular target: T4, GST-ATAF1 NAC domain (Arabidopsis thaliana, UniProt Q39013 7-158)
# T4 sequence: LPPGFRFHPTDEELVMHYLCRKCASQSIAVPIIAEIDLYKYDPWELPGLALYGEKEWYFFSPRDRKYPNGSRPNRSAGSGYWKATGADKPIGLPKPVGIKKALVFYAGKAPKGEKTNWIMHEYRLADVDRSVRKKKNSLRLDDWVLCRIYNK
# Summary of the method: as §1
# [1] = molecular target: T5, GST-ANAC092(1-285) full length (Arabidopsis thaliana, UniProt Q9FKA0 1-285)
# T5 sequence: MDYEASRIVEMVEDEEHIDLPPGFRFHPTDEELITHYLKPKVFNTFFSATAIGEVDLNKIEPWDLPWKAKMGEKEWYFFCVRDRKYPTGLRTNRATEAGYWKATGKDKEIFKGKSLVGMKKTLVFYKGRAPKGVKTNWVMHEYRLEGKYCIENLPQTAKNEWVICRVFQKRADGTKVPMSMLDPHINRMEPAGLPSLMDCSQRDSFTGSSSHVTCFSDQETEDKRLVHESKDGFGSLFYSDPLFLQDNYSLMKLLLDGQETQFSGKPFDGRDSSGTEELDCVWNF
# Summary of the method: as §1
# GST-NAP(1-166) = molecular target: T6, GST-NAP(1-166) (Arabidopsis thaliana, UniProt O49255 1-166)
# T6 sequence: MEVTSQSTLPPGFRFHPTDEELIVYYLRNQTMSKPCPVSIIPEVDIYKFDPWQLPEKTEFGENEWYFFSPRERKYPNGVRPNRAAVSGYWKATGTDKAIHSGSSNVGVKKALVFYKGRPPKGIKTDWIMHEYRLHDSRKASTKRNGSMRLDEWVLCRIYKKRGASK
# Summary of the method: as §1
# GST-NST2(1-184) = molecular target: T7, GST-NST2(1-184) (Arabidopsis thaliana, UniProt Q9M274 1-184)
# T7 sequence: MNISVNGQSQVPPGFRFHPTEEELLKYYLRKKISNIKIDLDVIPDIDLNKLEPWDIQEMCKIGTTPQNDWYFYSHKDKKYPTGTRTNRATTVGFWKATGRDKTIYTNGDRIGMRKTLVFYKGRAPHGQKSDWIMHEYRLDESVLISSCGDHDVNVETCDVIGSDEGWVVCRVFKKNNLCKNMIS
# Summary of the method: as §1
# GST-NTL8 NAC domain = molecular target: T8, GST-NTL8 NAC domain (Arabidopsis thaliana, UniProt Q9XIN7 14-156)
# T8 sequence: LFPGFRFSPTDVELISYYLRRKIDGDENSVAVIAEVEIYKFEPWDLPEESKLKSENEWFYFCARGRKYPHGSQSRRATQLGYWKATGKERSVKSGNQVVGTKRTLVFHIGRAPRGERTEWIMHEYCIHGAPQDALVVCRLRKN
# Summary of the method: as §1
# GST-SND1(1-203) = molecular target: T9, GST-SND1(1-203) (Arabidopsis thaliana, UniProt Q9LPI7 1-203)
# T9 sequence: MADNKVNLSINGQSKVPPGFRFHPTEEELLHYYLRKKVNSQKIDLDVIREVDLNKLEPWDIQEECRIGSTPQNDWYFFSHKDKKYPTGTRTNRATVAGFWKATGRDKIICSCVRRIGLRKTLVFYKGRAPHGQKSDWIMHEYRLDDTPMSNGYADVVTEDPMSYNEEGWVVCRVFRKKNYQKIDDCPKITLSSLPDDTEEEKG
# Summary of the method: as §1
# GST-VND3 NAC domain = molecular target: T10, GST-VND3 NAC domain (Arabidopsis thaliana, UniProt Q9FH59 12-162)
# T10 sequence: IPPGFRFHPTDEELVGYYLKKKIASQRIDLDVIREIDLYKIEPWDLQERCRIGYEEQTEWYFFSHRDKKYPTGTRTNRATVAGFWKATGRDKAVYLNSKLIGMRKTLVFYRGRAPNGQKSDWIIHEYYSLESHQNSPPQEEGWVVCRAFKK
# Summary of the method: as §1
# GST-VND7 NAC domain = molecular target: T11, GST-VND7 NAC domain (Arabidopsis thaliana, UniProt Q9C8W9 9-158)
# T11 sequence: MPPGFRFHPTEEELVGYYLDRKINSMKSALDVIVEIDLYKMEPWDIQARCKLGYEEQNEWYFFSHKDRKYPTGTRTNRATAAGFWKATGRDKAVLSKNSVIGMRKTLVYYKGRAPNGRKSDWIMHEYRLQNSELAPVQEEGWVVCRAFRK
# Summary of the method: as §1
Sequence,binding signal (GST-ANAC092(1-176)),binding signal (GST-ANAC019 NAC domain),binding signal (GST-ANAC055(1-171)),binding signal (GST-ATAF1 NAC domain),binding signal [1],binding signal (GST-NAP(1-166)),binding signal (GST-NST2(1-184)),binding signal (GST-NTL8 NAC domain),binding signal (GST-SND1(1-203)),binding signal (GST-VND3 NAC domain),binding signal (GST-VND7 NAC domain)
ACGCAATG,0.452 E-score,0.32 E-score,0.21 E-score,0.162 E-score,0.456 E-score,0.35 E-score,0.359 E-score,0.0941 E-score,0.437 E-score,0.314 E-score,0.311 E-score
ACACGGCA,0.481 E-score,0.485 E-score,0.479 E-score,0.446 E-score,0.481 E-score,0.457 E-score,0.245 E-score,0.0652 E-score,0.148 E-score,0.463 E-score,0.481 E-score
ATTGCGTA,0.482 E-score,0.375 E-score,0.333 E-score,0.32 E-score,0.485 E-score,0.423 E-score,0.409 E-score,0.0931 E-score,0.491 E-score,0.444 E-score,0.453 E-score
TGCGTACA,0.372 E-score,0.307 E-score,0.288 E-score,0.272 E-score,0.437 E-score,0.289 E-score,0.279 E-score,0.0577 E-score,0.393 E-score,0.305 E-score,0.281 E-score
CACGACAC,0.321 E-score,0.41 E-score,0.372 E-score,0.338 E-score,0.355 E-score,0.343 E-score,0.134 E-score,0.0614 E-score,0.0543 E-score,0.299 E-score,0.348 E-score
CTCACGCA,0.416 E-score,0.359 E-score,0.211 E-score,0.0962 E-score,0.41 E-score,0.171 E-score,0.22 E-score,0.0698 E-score,0.286 E-score,0.194 E-score,0.193 E-score
ACGCAAAC,0.459 E-score,0.391 E-score,0.265 E-score,0.258 E-score,0.471 E-score,0.368 E-score,0.357 E-score,0.0692 E-score,0.431 E-score,0.378 E-score,0.314 E-score
GTAACGTA,0.451 E-score,0.367 E-score,0.189 E-score,0.322 E-score,0.467 E-score,0.315 E-score,0.321 E-score,0.13 E-score,0.489 E-score,0.338 E-score,0.402 E-score
ACGGAACT,0.292 E-score,0.468 E-score,0.438 E-score,0.392 E-score,0.277 E-score,0.452 E-score,0.159 E-score,0.109 E-score,0.178 E-score,0.417 E-score,0.445 E-score
CACGTAAC,0.466 E-score,0.479 E-score,0.452 E-score,0.436 E-score,0.467 E-score,0.468 E-score,0.279 E-score,0.242 E-score,0.321 E-score,0.44 E-score,0.47 E-score
CGTACACG,0.337 E-score,0.221 E-score,0.287 E-score,0.278 E-score,0.403 E-score,0.288 E-score,0.0623 E-score,–,0.0837 E-score,0.317 E-score,0.3 E-score
ACGCAAGC,0.466 E-score,0.35 E-score,0.295 E-score,0.148 E-score,0.478 E-score,0.294 E-score,0.299 E-score,–,0.417 E-score,0.344 E-score,0.332 E-score
GCACGTAA,0.461 E-score,0.478 E-score,0.433 E-score,0.381 E-score,0.467 E-score,0.427 E-score,0.218 E-score,0.189 E-score,0.225 E-score,0.454 E-score,0.454 E-score
CTACGCAA,0.427 E-score,0.316 E-score,0.207 E-score,0.267 E-score,0.447 E-score,0.196 E-score,0.364 E-score,0.126 E-score,0.488 E-score,0.365 E-score,0.349 E-score
AGACGTAA,0.425 E-score,0.453 E-score,0.389 E-score,0.437 E-score,0.424 E-score,0.456 E-score,0.282 E-score,0.139 E-score,0.408 E-score,0.42 E-score,0.42 E-score
TGCGTAAA,0.396 E-score,0.205 E-score,0.131 E-score,0.216 E-score,0.386 E-score,0.162 E-score,0.291 E-score,0.0652 E-score,0.447 E-score,0.26 E-score,0.244 E-score
TCACGTAA,0.443 E-score,0.47 E-score,0.424 E-score,0.324 E-score,0.445 E-score,0.405 E-score,0.269 E-score,0.209 E-score,0.326 E-score,0.441 E-score,0.44 E-score
ACGGCACG,0.34 E-score,0.291 E-score,0.34 E-score,0.286 E-score,0.404 E-score,0.324 E-score,0.133 E-score,–,0.0651 E-score,0.217 E-score,0.233 E-score
TATACGCA,0.311 E-score,0.232 E-score,0.32 E-score,0.231 E-score,0.4 E-score,0.25 E-score,0.243 E-score,–,0.298 E-score,0.29 E-score,0.102 E-score
ACGTACGC,0.212 E-score,0.202 E-score,0.16 E-score,0.26 E-score,0.402 E-score,0.274 E-score,0.193 E-score,–,0.253 E-score,0.252 E-score,0.209 E-score
AGCACGCA,0.435 E-score,0.333 E-score,0.281 E-score,0.31 E-score,0.453 E-score,0.282 E-score,0.222 E-score,0.0609 E-score,0.343 E-score,0.301 E-score,0.216 E-score
CACGCAAC,0.496 E-score,0.486 E-score,0.463 E-score,0.437 E-score,0.498 E-score,0.489 E-score,0.444 E-score,0.181 E-score,0.482 E-score,0.476 E-score,0.484 E-score
ACGGCACT,0.331 E-score,0.467 E-score,0.449 E-score,0.454 E-score,0.393 E-score,0.425 E-score,0.187 E-score,0.0691 E-score,0.174 E-score,0.402 E-score,0.453 E-score
ATGTCGTG,0.267 E-score,0.419 E-score,0.371 E-score,0.289 E-score,0.336 E-score,0.2 E-score,0.0589 E-score,–,0.118 E-score,0.362 E-score,0.37 E-score
ACGTTACG,0.389 E-score,0.302 E-score,0.299 E-score,0.268 E-score,0.441 E-score,0.341 E-score,0.287 E-score,0.13 E-score,0.44 E-score,0.333 E-score,0.39 E-score
